Laboratory results: PubChem BioAssay (NCI)
About 83,000 compounds went through this panel and 20% of them were active in at least one assay; those are over-represented in the sample as a whole.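 Values shown are percent growth following 48 h exposure of cells in 96-well plates to a single concentration of compound; below 10 was considered active.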 Activity calls are given as the source filed them.

What was measured:
Test in all cases: NCI-60 one-dose screen, 48 h (100 = growth as untreated, 0 = no growth, -100 = all killed)
Settings in all cases: 10 µM unless noted
[1] = test system: DU-145 prostate
[2] = test system: K-562 leukemia
[3] = test system: MALME-3M melanoma
[4] = test system: MDA-MB-231 breast
[5] = test system: RXF 393 renal
[6] = test system: SF-268 CNS
[7] = test system: SF-295 CNS
[8] = test system: SF-539 CNS
[9] = test system: UACC-257 melanoma
[10] = test system: M14 melanoma
[11] = test system: HCT-15 colon
[12] = test system: HT29 colon
[13] = test system: SNB-75 CNS
[14] = test system: SNB-19 CNS
[15] = test system: U251 CNS
[16] = test system: PC-3 prostate
[17] = test system: SK-MEL-5 melanoma
[18] = test system: UACC-62 melanoma
[19] = test system: LOX IMVI melanoma
[20] = test system: SK-MEL-28 melanoma

Measured: growth

N#CC1=C(N)Oc2c(c(=O)[nH]c3ccc(Cl)cc23)C12C(=O)c1ccccc1C2=O
inactive: [1] 106% | [2] 126% | [3] 95% | [4] 90.3% | [5] 101% | [6] 92% | [7] 104% | [8] 92.3% | [9] 101% | [10] 97.8% | [11] 98.6% | [12] 108% | [13] 76.5% | [14] 91.6% | [15] 99.4% | [16] 91.6% | [17] 95.9% | [18] 89.4% | [19] 99.6% | [20] 104%

Cn1cc(C(=O)c2nc(-c3c[nH]c4ccccc34)no2)c2cc(F)ccc21
inactive: [1] 72.5% | [2] 16.7% | [3] 37.3% | [4] 57.1% | [5] 89.9% | [6] 54.9% | [7] 20.7% | [8] 30% | [9] 51.2% | [10] 33% | [11] 33.2% | [13] 27.4% | [14] 38.8% | [15] 28.5% | [16] 41.9% | [17] 25.3% | [18] 31.7% | [19] 39.5% | [20] 64.6%
active: [12] 8.8%

Nc1n[nH]c2ccc([C@H]3[C@@H]4C5CCC(C5)[C@@H]4c4c(ccc5[nH]ncc45)N3S(=O)(=O)C3CC3)cc12 (stereo not given in full)
active: [4] -9.16% | [8] -25.5% | [10] 7.92% | [12] 9.97% | [13] -10.3% | [17] -22.4% | [19] 8.72%
inactive: [1] 17.9% | [2] 13.6% | [3] 61.4% | [5] 26.2% | [6] 37.1% | [7] 12.6% | [9] 63.8% | [11] 12.3% | [14] 23.2% | [15] 17.7% | [16] 28.3% | [18] 32.5% | [20] 52.7%

CN1CCc2nc3sc(C(N)=O)c(N)c3c(-c3cccs3)c2C1
active: [5] -32% | [17] -58.7% | [19] 7.95% | [20] 5.5%
inactive: [1] 10.2% | [2] 74.2% | [3] 55% | [4] 44.5% | [6] 16.4% | [7] 21.7% | [8] 10.9% | [9] 57.9% | [10] 15.5% | [11] 33% | [12] 42.6% | [13] 25.2% | [14] 37.9% | [15] 27.4% | [16] 32.5% | [18] 19.5%

Nc1ncnc2c1C(c1ccccc1)c1ccc3ccccc3c1O2 (stereo not given)
inactive: [1] 99.8% | [2] 70% | [3] 110% | [4] 89.1% | [5] 104% | [6] 84.7% | [7] 88% | [8] 90.7% | [9] 79.7% | [10] 95.8% | [11] 96.5% | [12] 92.5% | [13] 64.7% | [14] 80.7% | [15] 86.4% | [16] 70.5% | [17] 77.7% | [18] 68.5% | [19] 72.1% | [20] 103%

C=C1C(=O)O[C@H]2[C@H]1CC/C(COC(=O)c1cc3ccccc3s1)=C\CC[C@@]1(C)O[C@@H]21
active: [1] -80.6% | [2] 2.38% | [3] -67.2% | [4] -66.1% | [5] -88.8% | [6] -60.6% | [8] -88.4% | [9] -63.3% | [10] -81.1% | [11] -62.4% | [12] -75.4% | [13] -7.28% | [14] -9.05% | [15] -82.6% | [16] -56% | [17] -93.8% | [18] -61.1% | [19] -83.7% | [20] -70.7%
inactive: [7] 32%

CCOc1ccccc1Cn1ccnc1CCc1c(Cl)c(O)cc(O)c1C(=O)OC
inactive: [1] 104% | [2] 94.7% | [3] 91.8% | [4] 96.7% | [5] 108% | [6] 102% | [7] 95.2% | [8] 103% | [9] 93.7% | [10] 95.2% | [11] 104% | [12] 94.8% | [13] 88.2% | [14] 92.4% | [15] 97.5% | [16] 86.9% | [17] 94.6% | [18] 92.1% | [19] 89.2% | [20] 96.6%

CC/C(=C(/c1ccc(Cl)cc1)c1ccc(OCCN2CCCCC2)cc1)c1ccc(OC)cc1
inactive: [1] 82.8% | [3] 75.4% | [4] 73.3% | [5] 47.9% | [6] 86.5% | [7] 55.1% | [8] 65.5% | [9] 54.2% | [10] 28.2% | [11] 18.5% | [12] 11.9% | [13] 103% | [14] 72.4% | [15] 40.6% | [16] 30.9% | [17] 36.6% | [18] 78.8% | [19] 53.4% | [20] 82.7%
active: [2] 2.95%

N#Cc1c(-c2ccc(Cl)cc2)c(C#N)c2c(C#N)c(N)nn2c1N
inactive: [1] 84% | [2] 89.3% | [3] 106% | [4] 71.3% | [5] 79.7% | [6] 83.7% | [7] 83.3% | [8] 78% | [9] 89.2% | [10] 103% | [11] 88.2% | [12] 83.3% | [13] 74.8% | [14] 88.2% | [15] 87.9% | [16] 65.2% | [17] 87.9% | [18] 72.9% | [19] 76.6% | [20] 99.3%

Fc1cnccc1C1CC(c2ccc(N3CCNCC3)cc2)=NN1 (stereo not given)
inactive: [1] 107% | [2] 77.9% | [3] 93.4% | [4] 84.6% | [5] 105% | [6] 107% | [7] 98% | [8] 104% | [9] 83.1% | [10] 95.9% | [11] 97.6% | [12] 60.2% | [13] 101% | [14] 97.5% | [15] 95.1% | [16] 70.3% | [17] 85.8% | [18] 81.9% | [19] 94.3% | [20] 116%

Cc1ccc(C[P+](c2ccccc2)(c2ccccc2)c2ccccc2)cc1
active: [1] 7.44% | [2] 2.1% | [7] 2.31% | [9] 3.36% | [10] 5.62% | [12] 2.44% | [13] -3.92% | [15] 7.54% | [16] 4.25% | [17] -66.3% | [18] 6.79% | [20] 9.82%
inactive: [3] 10.1% | [4] 18.7% | [5] 16.6% | [6] 15.5% | [8] 16.3% | [11] 82.5% | [14] 19.9% | [19] 15.4%

COc1ccc(/C=C/C(=O)c2cc3c(N)c(C(=O)Nc4cccc5ccccc45)sc3nc2C)cc1
inactive: [1] 84.5% | [2] 28.8% | [3] 64.7% | [4] 93% | [5] 63.4% | [6] 74.5% | [7] 54.4% | [8] 76.9% | [9] 65.2% | [10] 60% | [11] 44.1% | [12] 70.2% | [13] 53.6% | [14] 56.3% | [15] 45.3% | [16] 75.6% | [17] 68.9% | [18] 21.3% | [19] 60.1% | [20] 64.9%

O=C(C[C@]1(O)C(=O)Nc2ccccc21)c1cccc(C(F)(F)F)c1
inactive: [1] 99.2% | [2] 96% | [3] 83.1% | [4] 91% | [5] 101% | [6] 85.8% | [7] 96.3% | [8] 88% | [9] 99.7% | [10] 93.1% | [11] 96.5% | [12] 96.1% | [13] 76.8% | [14] 95.9% | [15] 92.4% | [16] 81.4% | [17] 91.7% | [18] 78.3% | [19] 93.2% | [20] 91.6%

N#Cc1nc(-c2ccccc2)oc1S(=O)(=O)N1CCN(c2ccccc2)CC1
inactive: [1] 107% | [2] 34.9% | [3] 90.1% | [4] 105% | [5] 114% | [6] 107% | [7] 105% | [8] 100% | [9] 92.7% | [10] 81.1% | [11] 44.2% | [12] 86.5% | [13] 66.7% | [14] 99.6% | [15] 98.9% | [16] 94.9% | [17] 90% | [18] 84.4% | [19] 39.7% | [20] 106%

Cc1ccccc1/C=C/C(=O)c1cccc(OCCCCOc2cccc(C(=O)/C=C/c3ccccc3C)c2)c1
inactive: [1] 98% | [2] 97.1% | [3] 96.9% | [4] 95% | [5] 98.6% | [6] 102% | [7] 97.7% | [8] 105% | [9] 92.2% | [10] 97.9% | [11] 84.6% | [12] 86.8% | [13] 90.9% | [14] 93.5% | [15] 93% | [16] 100% | [17] 101% | [18] 74.8% | [19] 95.9% | [20] 95.2%
